Measurements taken from ChEMBL document CHEMBL4513216, “Probing the Open Global Health Chemical Diversity Library for Multistage-Active Starting Points for Next-Generation Antimalarials” (ACS Infect Dis, 2020).
In all, about 68,000 compounds went through this assay and about 2,700 (4%) showed an effect of 50% or more. What follows is part of a selection rich in strong results, with near analogues and random picks from the rest.

tested on: Plasmodium berghei; experiment: Screen against P. berghei liver stage (PbLuc), transformed with Luciferase, at 2uM; type: functional, HepG2; conditions: tested at 2 uM

SMILES	INHIBITION [%]
COc1c(C)cnc(CN2CCCC2c2noc(C)n2)c1C (stereo unspecified)	4.87
COc1ccccc1CC(=O)N1CCCC1Cn1nc(C)cc1C (stereo unspecified)	-43.79
N#Cc1ccc(N2CCCC3(CCC(=O)N3CC3CC3)CC2)nc1 (stereo unspecified)	-16.78
COc1cccc(C(=O)NCCCN2CCc3ccccc3C2)c1OC	51.32
CN1[C@@H](CCC(=O)NCc2ccc(F)cc2)CNC(=O)[C@H]2NCC[C@H]21	4
CC(Nc1ccn(Cc2ccccn2)n1)C(=O)NC(C)(C)C (stereo unspecified)	-48.1
CC1N(C)C(=O)COC12CCN(Cc1ccsc1)CC2 (stereo unspecified)	-30.38
CC(=O)N1CC2(CCN(C(=O)c3ccc4c(c3)OCCO4)CC2)C1	65.54
O=c1c2cc3c(cc2nnn1Cc1ccccc1Cl)OCCO3	-15.25
Cc1noc(C(C)C)c1C(=O)N1CCC(n2cccn2)CC1	22.57
CC(C)(C)n1ncc2c(=O)[nH]c(N3CCN(CCO)CC3)nc21	40.47
CCC1CN(C(=O)COc2ccc(C(=O)NC3CC3)cc2)CCO1 (stereo unspecified)	32.93
COCCN(Cc1ccoc1)S(=O)(=O)c1ccc(OC)c(Cl)c1	1.04
CC(C)N1CCO[C@H]2CN(C(=O)c3ccncc3)C[C@H]21	19.96
CNS(=O)(=O)CCCN1CCCCCC1c1ccc(C)o1 (stereo unspecified)	60.13
COc1c(CNC2CCCc3ccccc32)c(C)nn1C (stereo unspecified)	11.28
CCN1CCC12CCN(C(=O)c1ccsc1)C2 (stereo unspecified)	13.75
CNc1nc2c(s1)C(c1ccccc1F)CC(=O)N2 (stereo unspecified)	-37.62
COc1ccccc1N1CCN(C(=O)COc2c(C)occc2=O)CC1	-24.81
Cc1noc(C(C)N2CCN(CC(=O)N3CCCC3)CC2)n1 (stereo unspecified)	-14.01
COc1cc(C(=O)N(Cc2cnn(C)c2)C(C)C)ccc1C	53.98
O=C1CCCN1Cc1nnc(SCc2ccc3c(c2)CCC3)o1	52.31
Cc1nn(C)c(C)c1C1CCCN1Cc1cccc(C(N)=O)c1 (stereo unspecified)	15.91
CSCC[C@H](N)C(=O)NCc1cc2n(n1)CCCN(C1CCCCC1)C2	-46.68
CCC(Nc1nnnn1-c1ccccc1)C(=O)Nc1nc(C)cs1 (stereo unspecified)	-13.81
CC(C)C(C)(C#N)NC(=O)Cn1cc(-c2ccccc2)cn1 (stereo unspecified)	-4.26

SMILES	INHIBITION [%]
CCCN1CCN(Cc2cccc(OC(C)C)c2)[C@H]2CS(=O)(=O)C[C@H]21	5.86
CCOc1ccc(C(F)(F)F)cc1NC(=O)NCc1noc(C)n1	-40.82
CN(Cc1ccc2nsnc2c1)CC1(O)CNCCOC1 (stereo unspecified)	-1.57
CCn1c(CN(C)C)nnc1C1CCN(Cc2ccc(Cl)cc2F)CC1	-12.75
O=c1ccc2c(n1CCN1CCCC1)CCN(Cc1ccoc1)CC2	-1.79
COc1ccc2c(c1)C1(CCN(Cc3ccncc3)CC1)N(C)CC2	32.14
Cc1nc(CCCC(=O)Nc2cccc(N3CCNC3=O)c2)cs1	-33.58
O=C(c1cnccn1)N1CCOC2(CCN(Cc3ccsc3)CC2)C1	-3.36
CCS(=O)(=O)N(C)CCCNC(=O)c1cc(Cl)cc2cccnc12	61.08
CCC[C@@H](NC(N)=O)C(=O)N1Cc2ccccc2-c2ccccc2C1	-9.87
CC(c1nc(C2CC2)no1)N1CCN(Cc2nnc(C3CC3)o2)CC1 (stereo unspecified)	49.01
Cn1cnc2c1CCN(Cc1cccc(OCC(N)=O)c1)C2	3.9
Cc1nc[nH]c1CN(Cc1ccccc1)C1CC(C)(C)NC(C)(C)C1	50.68
CC(C)CCn1ccc(NC(=O)N2CCCC2CN2CCOCC2)n1 (stereo unspecified)	-39.07
CC(C)(O)CCc1cccc(C(=O)NCCC2=CSC3=NCCCN23)c1	9.51
Cc1ccc(S(=O)(=O)NC(=O)C2(c3ccccc3)CCC2)c(C)c1	53.81
CCn1nc(C)c2c1cnn2CCNS(=O)(=O)c1cccs1	61.77
CCN(Cc1noc(C2CC2)n1)C(=O)c1onc2ccccc12	51.31
CC(C)(C)C1CCC(O)(CNC(=O)CCS(C)(=O)=O)CC1 (stereo unspecified)	-16.28
Cc1nn(C)c(C)c1C1SCC(=O)Nc2c1c(O)nn2C(C)C (stereo unspecified)	4.89
O=C(CCc1n[nH]c2c1CCCC2)N1C[C@H]2CC[C@@H](C1)N(CC1CC1)C2	35.94
CC(=O)N(Cc1ncc(C)o1)C1CCN(Cc2ccncc2Cl)C1 (stereo unspecified)	53.72
CC(C)NC(=O)N1CCC2(CC(=O)N(c3cccc(C#N)c3)C2)C1 (stereo unspecified)	-8.23
Cn1ccnc1CN1CCC2(CC1)CC(N1CCCC1)c1ccccc12 (stereo unspecified)	-11.26
COc1ccccc1C1(CNc2ccnc(C(=O)N(C)C)c2)CC1	67.44
